SF-1 inh: inhibitors of human nuclear receptor SF-1. 65,000 compounds, 0.55% hits. CHO-K1 Gal4-SF-1 LBD luciferase reporter. Q13285. AID 525. inhibition, % at 10 µM;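 active means inhibition above the mean inhibition of all tested compounds plus 3 SD, cut at about 48% in these data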;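 further: 0% = SF-1 transfected cells with DMSO and 100% = mock-transfected cells lacking SF-1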
Target sequence (Q13285 whole entry, looked up, the tested form may be a part): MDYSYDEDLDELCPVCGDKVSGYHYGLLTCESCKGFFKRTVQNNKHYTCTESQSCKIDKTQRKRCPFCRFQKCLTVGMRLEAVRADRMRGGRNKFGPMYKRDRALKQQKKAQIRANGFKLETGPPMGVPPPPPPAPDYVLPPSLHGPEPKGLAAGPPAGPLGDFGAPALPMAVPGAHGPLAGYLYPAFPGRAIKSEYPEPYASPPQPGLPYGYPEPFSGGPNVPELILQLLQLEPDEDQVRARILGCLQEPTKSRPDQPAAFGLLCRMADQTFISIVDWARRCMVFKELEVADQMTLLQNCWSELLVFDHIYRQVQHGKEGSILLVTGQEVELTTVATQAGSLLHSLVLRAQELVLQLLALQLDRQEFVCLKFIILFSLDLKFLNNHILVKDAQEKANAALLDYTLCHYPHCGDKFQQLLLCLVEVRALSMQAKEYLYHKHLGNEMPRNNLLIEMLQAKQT
* marks the source's active call; other numbers are inactive results. Only a selection was taken, and hits are over-represented in it overall.

SMILES | SF-1 inh
O=S(=O)(NCc1ccncc1)c1ccc(Br)s1 | 82.9*
CC(C)COC(=O)N(C)c1ccc(C(O)(C(F)(F)F)C(F)(F)F)cc1 | -12.5
O=C(NCCN1CCCCCC1)C1CCC(CNS(=O)(=O)c2cccc3cccnc23)CC1 (stereo unspecified) | -2.7
CCC(=O)c1ccccc1OCCSc1nc(C)cc(=O)[nH]1 | 13.3
CCC(OC(=O)CCc1nc2ccccc2[nH]c1=O)C(=O)c1ccccc1 (stereo unspecified) | 5.6
COc1ccc(NC(=O)Nc2cccc(C)n2)cc1 | -64.1
Cc1cc(-n2c(C)cc(C(=O)CSc3ncnc4ccccc34)c2C)no1 | 70.7*
Cn1ccc(C(=O)OCC(=O)c2ccccc2)n1 | -4.6
COc1ccccc1-n1nnnc1SCC(=O)Nc1cc(C)on1 | 2.6
CCc1nc(C)c(-c2ccccc2)c(=O)[nH]1 | -10.3
CCSCCNC(=O)c1cncc(Br)c1 | 17.0
Cc1cc(C(=O)Nc2sc3c(c2C#N)CCC3)no1 | -115.6
c1ccc(-c2cc(N3CCOCC3)nc(-c3ccccc3)n2)cc1 | 1.5
Cc1ccc(C(C)C)c(OCCNc2nc3c(c(=O)n(C)c(=O)n3C)n2C)c1 | 48.9*
CC(=O)N1CCN(c2ccc(Oc3nc(-c4ccccc4)nc4ccccc34)cc2)CC1 | -12.3
CCCCOc1ccc(-c2ncc(Cl)cn2)cc1 | -25.5
Cc1ccc(C)c(CN2CCCNC2=O)c1 | 11.1
CC(=O)Nc1ccc(C(=O)Nc2ccc(S(=O)(=O)N3CCCC3)cc2)cc1 | 10.6
COc1ccc(Cn2c(C3CC3)nc3ccc(NC(=O)c4ccco4)cc3c2=O)cc1 | -59.2
CCOC(=O)C1=C(Cn2cnc3ccccc32)NC(=O)NC1c1cc(C)ccc1C (stereo unspecified) | 59.3*
COc1cc(NC(=O)C2CC2)c(C(=O)O)cc1OC | -2.7
COc1cc(/C=N/O)ccc1OCc1ccc(C(=O)O)cc1 | 90.6*
O=C(c1ccc2c(c1)OCCCO2)c1cccs1 | -53.7
Nc1ccc(-c2nc3c(Cl)cc(N)cc3[nH]2)cc1 | 55.2*
Cc1c(N=C2SCC(=O)N2c2c(C)n(C)n(-c3ccccc3)c2=O)c(=O)n(-c2ccccc2)n1C | -21.2
SMILES | SF-1 inh
CCOc1ccccc1NC(=O)c1cccc(NC(=O)c2ccco2)c1 | 1.2
CCCCc1cc(O)c(CCCC)c(O)c1 | -34.8
CCCS(=O)(=O)c1nnnn1-c1cccc(OC)c1 | 58.4*
Cc1cccc(N2CCN(C(=O)CSCc3c(C)noc3C)CC2)c1C | 49.9*
CN(C)CCOC(=O)C1(c2ccccc2)CCOCC1 | -24.3
O=C(CNS(=O)(=O)c1ccc(Br)s1)Nc1ccc2c(c1)OCCO2 | -27.3
Cc1onc(-c2ccccc2)c1C(=O)Nc1c(C)n(C)n(-c2ccccc2)c1=O | -5.1
COc1ccc2nc(NC(=O)CN(c3ccc(C)cc3)S(=O)(=O)c3c(C)nn(C)c3C)sc2c1 | 4.9
O=C(Nc1ccc(S(=O)(=O)N2CCOCC2)cc1)c1cccs1 | -1.4
CCC1(CC)C(=O)N=C2c3ccccc3C(=O)N21 | 7.2
COc1cc2c(cc1NC(=O)CSc1nnnn1-c1ccccc1)oc1ccccc12 | 84.1*
COc1ccc(Cl)cc1N(C)C(=O)CCNC(=O)Cn1cnc2ccccc2c1=O | -6.9
O=C(Cn1cnc2ccccc21)NCCCN1CCOCC1 | -24.0
COc1ccc(C(=O)Nn2c(SCC(=O)NCc3ccco3)nc3ccccc3c2=O)cc1 | 61.9*
COc1ccc(OCc2ccc(C(=O)O)cc2)cc1 | -63.7
Cn1c(=O)c2c(nc(CN3CCN(C(=O)c4ccco4)CC3)n2Cc2ccc(F)cc2)n(C)c1=O | -12.2
CC1CCN(c2ccc(NC(=O)c3cccnc3)cc2)CC1 | -58.9
COC(=O)C(C)Oc1ccc2c3c(c(=O)oc2c1)CCCCC3 (stereo unspecified) | -12.5
CCN(CC)CCn1c(NCc2cccc(OC)c2)nc2ccccc21 | 3.3
O=C(Nc1ccc2c(c1)OCCO2)c1ccc(Br)o1 | -58.8
C=CCn1c(NCCc2ccccc2)nc2c1c(=O)n(C)c(=O)n2C | 41.6
Cc1c(NC(=O)CCCCCN2C(=O)C3C4C=CC(C4)C3C2=O)c(=O)n(-c2ccccc2)n1C (stereo unspecified) | -10.6
CCOC(=O)Cn1nnc(-c2cccc(OC)c2)n1 | 5.9
Cn1c(=O)oc2cc(S(=O)(=O)N3CCC(N4CCCCC4)CC3)ccc21 | 25.7
C=C(C)CSc1nnc([C@H](CCSC)NC(=O)OC(C)(C)C)o1 | -7.6
SMILES | SF-1 inh
CCOCC(=O)Nc1cccc(Br)c1 | -9.6
CN1CC(=O)N(C)c2ncn(Cc3ccccc3)c2C1=O | 21.3
CC1Cc2ccccc2N1C(=O)CCNS(=O)(=O)c1cccc2nsnc12 (stereo unspecified) | 6.9
COc1cccc2c1C(=O)c1c(O)c3c(c(O)c1C2=O)C[C@@](O)(C(=O)CO)C[C@@H]3O[C@H]1C[C@H](N)[C@H](O)[C@H](C)O1 | 79.8*
Cn1nc(C(=O)NCC2CCCO2)c2ccccc2c1=O (stereo unspecified) | 5.9
Cc1ccc(CNC(=O)c2cn(C3CCCC3)c(=O)c3c2c2ccccc2n3C)o1 | 15.5
Cc1ccc(-c2cc3c(nn2)-c2ccccc2C3=O)cc1 | 88.1*
Cc1ccccc1NC(=O)N1CCCC(c2nc(-c3ccc(C(C)C)cc3)no2)C1 (stereo unspecified) | 51.3*
CC1(C)CNC(=O)C=C(c2ccccc2)C1 | -0.6
Cn1c(=O)c2c(nc(N3CCCCCC3)n2Cc2cccc3ccccc23)n(C)c1=O | 2.9
Cc1cc(C(=O)CSc2nc3ccccc3[nH]2)c(C)n1C | -61.0
Nc1ccc2oc(CCc3ccccc3)nc2c1 | -79.4
CCC(Sc1ccccn1)C(=O)Nc1nnc(C)s1 (stereo unspecified) | -5.7
COCCCNC(=O)CS(=O)Cc1nc(-c2ccccc2C)oc1C (stereo unspecified) | -18.0
COc1ccc(S(=O)(=O)N2CCCC2C(=O)Nc2ccc(O)cc2)cc1 (stereo unspecified) | 0.9
O=C(/C=C/Nc1ccc(F)c(Cl)c1)c1ccco1 | -55.3
CCC(CC)c1nc(NCCC(=O)O)c2ccccc2n1 | 6.1
O=C(O)CCCCNS(=O)(=O)c1ccc(Cl)c(C(F)(F)F)c1 | -6.2
CCSc1nnc(NC(=O)c2ccccn2)s1 | 55.4*
CCC(C)NC(=O)CCNS(=O)(=O)c1ccc(Br)cc1 (stereo unspecified) | 1.4
CC(=O)c1cn(CC(=O)NCc2cccnc2)c2ccccc12 | 21.2
COc1cccc(Cn2c(-c3nonc3N)nc3ccccc32)c1 | -62.3
COc1ccccc1OCC(=O)Nc1ccc(S(=O)(=O)Nc2nc(C)cc(C)n2)cc1 | 3.3
COc1cc2c(cc1NC(=O)CSCC(=O)O)oc1ccccc12 | 3.6
O=C(Nc1ccc(-c2cn3ccsc3n2)cc1)c1ccc(F)c(S(=O)(=O)N2CCOCC2)c1 | -57.1
SMILES | SF-1 inh
O=C(Nc1ccccc1NC(=O)NC1CCCCC1)NC1CCCCC1 | 83.9*
O=C(c1cc(-c2cccc(O)c2)on1)N1CCN(C(c2ccccc2)c2ccccc2)CC1 | 5.4
COC(=O)c1ccc(=O)n(-c2ccc(OC)cc2)c1 | 16.5
O=C(Nc1cccc(-c2nnc(-c3ccccc3)o2)c1)c1ccc(Br)o1 | -67.0
CCCCN(CC)C(=O)c1ccc(Cl)c(Cl)c1 | -19.5
Cc1cc(C)n(-c2nc(C)nc3sc4c(c23)CCC(C)C4)n1 (stereo unspecified) | 5.2
c1c2c(cc3sc(N4CCOCC4)nc13)OCO2 | -58.0
O=c1c2cnn(-c3ccc(F)cc3)c2ncn1Cc1ccccn1 | -8.7
CCOc1ccc(NC(=O)CSc2nnc(C3CC3)n2N)cc1 | 3.2
Cc1c(Cl)cccc1NC(=O)NC1CCCCC1 | -29.2
C/C(N)=C(/C#N)C(=O)CSc1nc2ccc(C)cc2[nH]1 | -76.9
